Records with an inconclusive call do not appear. Unmarked numbers belong to inactive results. Activity calls are given as the source filed them. Calls come from the whole dose curve.

Peroxisome proliferator-activated receptor delta (Homo sapiens), sequence (Q03181 whole entry, looked up): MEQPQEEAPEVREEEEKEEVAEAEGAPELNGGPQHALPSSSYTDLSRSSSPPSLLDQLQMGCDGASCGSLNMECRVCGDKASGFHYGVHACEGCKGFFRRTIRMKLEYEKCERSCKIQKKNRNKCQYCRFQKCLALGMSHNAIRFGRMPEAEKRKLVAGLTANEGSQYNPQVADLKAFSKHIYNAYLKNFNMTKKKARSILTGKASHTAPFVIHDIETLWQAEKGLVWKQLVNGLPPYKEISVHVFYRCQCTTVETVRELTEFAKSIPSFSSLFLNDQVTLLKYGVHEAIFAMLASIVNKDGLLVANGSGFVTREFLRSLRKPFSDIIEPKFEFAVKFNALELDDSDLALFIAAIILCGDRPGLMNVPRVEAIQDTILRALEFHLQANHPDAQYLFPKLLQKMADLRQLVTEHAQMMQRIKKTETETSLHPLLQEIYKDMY

The target of this experiment is Peroxisome proliferator-activated receptor delta (Homo sapiens) (UniProt Q03181). The experiment is described as follows: qHTS assay for small molecule agonists of peroxisome proliferator-activated receptor delta signaling (AID 588534).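 Note: 0% = DMSO basal wells and 100% = positive control agonist at 10 µM.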 To be noted: HEK293T PPARdelta-UAS-bla, beta-lactamase ratio, 18 h; series mostly up to 76.7 µM; activation: at the top concentration. An excerpt:
NIH Chemical Genomics Center [NCGC] U.S. Environmental Protection Agency [EPA] National Institutes of Environmental Health Sciences [NIEHS] National Toxicology Program [NTP] NCGC Assay Overview The Peroxisome proliferator-activated receptors (PPARs) are lipid-activated transcription factors of the nuclear receptor superfamily with three distinct subtypes namely PPAR alpha, PPAR delta (also called PPAR beta) and PPAR gamma. All these subtypes heterodimerizes with Retinoid X receptor (RXR) and have different physiological functions. […] This role of PPAR delta implicates the potential use of its ligands in the treatment of metabolic disorders.
Compounds were screened in a titration series in 1536-well format. […] Concentration-response titration points for each compound were fitted to the Hill equation yielding concentrations of half-maximal stimulation (EC50) and maximal response (efficacy) values. qHTS protocol for PPAR-delta beta-lactamase assay in agonist mode [Step] [Parameter] [Value] [Description] 1. Reagent; 6 uL; 4000 cells/well 2. Incubation; 37 C for 5 hrs 3. Compounds; 23 nL; 0.59 nM to 92 uM 4. […] Incubation; 37 C for 18 hrs 6. Detection reagent; 1 uL of CCF4-dye 7. Incubation; RT for 2 hrs 8. Detection; Fluorescence; Envision plate reader
As for `CCCCCNCCCCC`, the outcome was inactive.

In the case of `N#Cc1c[nH]cc1-c1cccc2c1OC(F)(F)O2`, the “activation” value was -2.34%.

Consider `C=Cc1ccccc1C=C`, for which the “activation” value is 5.96%.

Consider `O=C(CCl)c1ccccc1`, for which the “activation” value was -0.373%.

Regarding `Cc1cc(-c2ccc(N=Nc3cc(S(=O)(=O)O)c4ccccc4c3N)c(C)c2)ccc1N=Nc1cc(S(=O)(=O)O)c2ccccc2c1N`, the “activation” value is 1.69%.

As for `CC(C)COP(=O)(OCC(C)C)OCC(C)C`, the “activation” value was 0.801%.

In the case of `CC/C=C1/OC(=O)c2ccccc21`, the “activation” value was -0.941%.

On to `O=C(O)c1ccc(C(=O)O)cc1`, for which the result was inactive.

Turning to `CCCCCCCCCCCO`, the “activation” value was 2.11%.

Turning to `C[Si](Cl)(Cl)[Si](C)(Cl)Cl`, the “activation” value was 1.29%.

Turning to `CCC(Cl)CC(Cl)C(Cl)C(Cl)C(Cl)C(C)Cl` (stereo not given), the “activation” value is 8.91%.

For the compound `Nc1cc([N+](=O)[O-])ccc1O`, the result was inactive.

For the compound `CCCCCCCCCCCCC1CO1` (stereo not given), the “activation” value is 9.56%.

`Cc1ccc(C)c(N)c1`: the “activation” value is -0.38%.

As to `CC(C)(O)C(=O)O`, the “activation” value is -0.367%.

For `CCSC(=O)N(CC)C1CCCCC1`, the “activation” value was -6.27%.

As for `COc1cnc(OC)n2nc(NS(=O)(=O)c3c(OCC(F)F)cccc3C(F)(F)F)nc12`, the “activation” value is -9.71%.

Consider `Cc1ccc2ccccc2c1[N+](=O)[O-]`, for which the “activation” value is -2.25%.

For the compound `CC(C)(C#N)N=NC(C)(C)C#N`, the “activation” value is -9.99%.

Turning to `O=[N+]([O-])c1cc(C(F)(F)F)cc([N+](=O)[O-])c1Cl`, the “activation” value is -7.53%.

Turning to `C[C@]12CC[C@@H]3c4ccc(O)cc4CC[C@H]3[C@@H]1CC[C@H]2O`, the “activation” value is 0.988%.

Turning to `CC(C)Cc1nccs1`, the “activation” value was 5.24%.

Turning to `O=c1[nH]c(=O)c2[nH]cnc2[nH]1`, the “activation” value is -0.222%.

In the case of `O=C(Cl)c1ccc(C(=O)Cl)cc1`, the “activation” value is -1.63%.

Regarding `CCOC(=O)C(C)C(C)=O` (stereo not given), the “activation” value was 10%.

Consider `CO`, for which the “activation” value is 2.5%.

For `C=CC(C)(O)CCCC(C)CCCC(C)CCCC(C)C` (stereo not given), the “activation” value was 15.6%.

On to `O=[N+]([O-])c1cccc(C(F)(F)F)c1`, for which the “activation” value was 2.45%.

As to `O=[N+]([O-])c1cc(Cl)c(Cl)c(Cl)c1Cl`, the “activation” value was 5.13%.

For `CC(Cl)(Cl)C(=O)OCCOc1cc(Cl)c(Cl)cc1Cl`, the “activation” value was -7.9%.

`Cc1ccc(N)cc1[N+](=O)[O-]`: the “activation” value was -6.49%.

As to `O=C1OC(=O)c2c(Cl)c(Cl)c(Cl)c(Cl)c21`, the outcome was inactive.

For `CCCCC/C=C\C/C=C\CCCCCCCC(=O)OC`, the “activation” value was -0.472%.

In the case of `CC1=C2[C@@H]([C@H](C)CC[C@H]2/C=C(\C)C(=O)O)[C@H](O)C1`, the “activation” value was -10.4%.

Take `CCCC[O][Al]([O]CCCC)[O]CCCC`: the “activation” value was 6.52%.

Take `CC(=O)OC(C(=O)c1ccccc1)c1ccccc1` (stereo not given): the “activation” value is -4.1%.

For the compound `CCCCCCCCCCCCCCCCCCN`, the “activation” value was 1.25%.

Turning to `CC(C)(N=C=O)c1cccc(C(C)(C)N=C=O)c1`, the “activation” value is 2.17%.

Regarding `CC(C)CCCCCCc1ccc(O)cc1`, the “activation” value is -1.35%.

Regarding `CN(C)CCCNCCCN`, the “activation” value was 2.69%.

The record behind these values is PubChem BioAssay (NCATS).
